{"source": "PubChem BioAssay (EPA / NIEHS)", "note": "Inconclusive results are not listed. The source made the active and inactive calls. How the source made its calls: active means hit-call score of the fitted dose curve at least 0.9, where 1 is the maximum; inconclusive means response in the unintended direction; inactive means score below 0.9."}
{"target": "human Peroxisome Proliferator-activated Receptor delta (PPARd), PPARD (gene 5467) (UniProt Q03181)", "sequence (Q03181 whole entry, looked up)": "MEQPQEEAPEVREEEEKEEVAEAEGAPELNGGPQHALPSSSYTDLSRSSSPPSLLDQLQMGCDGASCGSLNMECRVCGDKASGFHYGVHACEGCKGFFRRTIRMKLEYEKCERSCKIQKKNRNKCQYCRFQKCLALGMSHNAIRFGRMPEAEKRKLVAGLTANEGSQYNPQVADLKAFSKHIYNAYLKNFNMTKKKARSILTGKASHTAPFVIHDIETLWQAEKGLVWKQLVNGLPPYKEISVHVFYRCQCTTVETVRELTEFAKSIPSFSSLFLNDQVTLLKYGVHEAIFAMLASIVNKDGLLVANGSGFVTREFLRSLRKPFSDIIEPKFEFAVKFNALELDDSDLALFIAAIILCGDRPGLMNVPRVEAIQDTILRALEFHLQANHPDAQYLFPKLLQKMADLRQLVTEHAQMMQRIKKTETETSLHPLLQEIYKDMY", "experiment": "ATG_PPARd_TRANS: Attagene TRANS-FACTORIAL HepG2 Assay for human Peroxisome Proliferator-activated Receptor delta (PPARd) (AID 2283002)", "protocol": "ATG_TRANS is a cell-based, multiplexed-readout assay that uses HepG2, a human liver cell line, with measurements taken at 24 hours after chemical dosing in a 24-well plate.ATG_PPARd_TRANS is one of 30 assay component(s) measured or calculated from the ATG_TRANS assay. It is designed to make measurements of mRNA induction, a form of inducible reporter, as detected with fluorescence intensity signals by Reverse transcription polymerase chain reaction (RT-PCR) and Capillary electrophoresis technology.Data from the assay component ATG_PPARd_TRANS was analyzed into 1 assay endpoint. This assay endpoint, ATG_PPARd_TRANS, was analyzed in the positive analysis fitting direction relative to DMSO as the negative control and baseline of activity. Using a type of inducible reporter, measures of mRNA for gain-of-signal activity can be used to understand the reporter gene at the transcription factor-level as they relate to the gene PPARD. Furthermore, this assay endpoint can be referred to as a primary readout, because this assay has produced multiple assay endpoints where this one serves a reporter gene function. To generalize the intended target to other relatable targets, this assay endpoint is annotated to the nuclear receptor intended target family, where the subfamily is non-steroidal.\nHuman liver HepG2 cells are transiently transfected with multiple reporter transcription units (MRTUs) in 6-well plates using FuGene 6 reagent (Roche; 3 ml FuGene/1 mg DNA). The MRTU constructs are regulated by a cis-regulating element (promoter). […] A major difference between the CIS and TRANS system is that in CIS activities of endogenous TFs are measured, whereas the TRANS assay evaluates changes in activities of exogenous, chimeric NR-Gal4 proteins. […] At the end of 24 hour incubation, total RNA was isolated using TriZol reagent (Invitrogen). The isolated RNA is then reverse-transcribed using oligo(dT) primer and Mo-MLV reverse transcriptase (Invitrogen) with DNAse I (Ambion) treatment for 30 min. The one-tenth of the produced cDNA was amplified by PCR using Taq DNA polymerase (Invitrogen) and two reporter sequence-specific primers. The PCR products were fluorescently labeled by primer extension with 6-arboxyfluorescein (6-FAM) 5'-labeled reporter sequence-specific primer (2 min at 95 C, 20 s at 68 C and 10 min at 72 C) and these products were digested with 5U of HpaI (New England Biolabs) for 2h at 37 C. The fragments were purified using Qiaquick PCR columns (Qiagen), analyzed on an ABI 3130xL genetic analyzer (Applied Biosystems) with peak positions identified by using a set of X-rhodamine (ROX)-labeled MapMarker1000 molecular weight standards (BioVentures). The raw capillary electrophoresis data was processed using Attagraph software (Attagene)."}
{"smiles": "CCCc1ccc(O)cc1", "outcome": "inactive"}
{"smiles": "CC(C)(C)c1cc(CCC(=O)OCCSCCOC(=O)CCc2cc(C(C)(C)C)c(O)c(C(C)(C)C)c2)cc(C(C)(C)C)c1O", "outcome": "inactive"}
{"smiles": "CN(C)c1ccc(C=O)cc1", "outcome": "inactive"}
{"smiles": "CN1CCc2cccc3c2[C@H]1Cc1ccc(O)c(O)c1-3", "outcome": "inactive"}
{"smiles": "C=CC(C)CCCC(C)(C)O", "note": "(stereo not given)", "outcome": "inactive"}
{"smiles": "CC(=O)CCc1ccc(O)cc1", "outcome": "inactive"}
{"smiles": "CC(C)=CC(=O)O", "outcome": "inactive"}
{"smiles": "CC1(C)CC(N)CC(C)(CN)C1", "note": "(stereo not given)", "outcome": "inactive"}
{"smiles": "Cc1cccc(C)c1", "outcome": "inactive"}
{"smiles": "CCCCC/C=C\\C=C\\C(=O)OCC", "outcome": "inactive"}
{"smiles": "Cc1cc(O)c(C)c(C)c1O", "outcome": "inactive"}
{"smiles": "C[N+](C)(C)CCO", "outcome": "inactive"}
{"smiles": "C=CCOC(=O)/C=C\\C(=O)OCC=C", "outcome": "inactive"}
{"smiles": "CCO[Si](CC)(OCC)OCC", "outcome": "inactive"}
{"smiles": "[Na+]", "outcome": "inactive"}
{"smiles": "C[C@]12CC[C@@H]3c4ccc(O)cc4CC[C@H]3[C@@H]1CC[C@@H]2O", "outcome": "inactive"}
{"smiles": "CCCCCC#CC(=O)OC", "outcome": "inactive"}
{"smiles": "CCCCCCCOC(C)=O", "outcome": "inactive"}
{"smiles": "O=C(O)C1=NN(c2ccc(S(=O)(=O)O)cc2)C(=O)C1", "outcome": "inactive"}
{"smiles": "CCCCCCCCSCc1cc(C)c(O)c(CSCCCCCCCC)c1", "outcome": "inactive"}
{"smiles": "NC(=O)c1c(Cl)cccc1Cl", "outcome": "inactive"}
{"smiles": "CCC(=O)OC/C=C(\\C)CCC=C(C)C", "outcome": "inactive"}
{"smiles": "NS(=O)(=O)c1cc(C(=O)O)c(NCc2ccco2)cc1Cl", "outcome": "inactive"}
{"smiles": "O=S1(=O)CC=CC1", "outcome": "inactive"}
{"smiles": "CC12CCC(C1)C(C)(C)C2O", "note": "(stereo not given)", "outcome": "inactive"}
{"smiles": "CC(C)(O)C(=O)c1ccc(OCCO)cc1", "outcome": "inactive"}
{"smiles": "CCCCCC(=O)O[C@]1(C(C)=O)CC[C@H]2[C@@H]3CCC4=CC(=O)CC[C@]4(C)[C@H]3CC[C@@]21C", "outcome": "inactive"}
{"smiles": "CCOC(=O)C(=O)OCC", "outcome": "inactive"}
{"smiles": "CCCCCCCCCC(=O)OCC", "outcome": "inactive"}
{"smiles": "CC(CO)(CO)[N+](=O)[O-]", "outcome": "inactive"}
{"smiles": "C/C=C(\\C)C(=O)OC/C=C(\\C)CCC=C(C)C", "outcome": "inactive"}
{"smiles": "S=c1[nH][nH]c(=S)s1", "outcome": "inactive"}
{"smiles": "O=C1OC2(c3ccc(O)cc3Oc3cc(O)ccc32)c2ccccc21", "outcome": "inactive"}
{"smiles": "CNC(=C[N+](=O)[O-])NCCSCc1ccc(CN(C)C)o1", "outcome": "inactive"}
{"smiles": "CCCCCCCCCCO[C@@H]1O[C@H](CO)[C@@H](O)[C@H](O)[C@H]1O", "outcome": "inactive"}
{"smiles": "CC(C)C(=O)OCC=Cc1ccccc1", "outcome": "inactive"}
{"smiles": "CCOC(=O)CC(C)C", "outcome": "inactive"}
{"smiles": "N#CCCCC(C#N)CCC#N", "note": "(stereo not given)", "outcome": "inactive"}
{"smiles": "CC(=O)Oc1c(C)c(C)c2c(c1C)CC[C@@](C)(CCC[C@H](C)CCC[C@H](C)CCCC(C)C)O2", "outcome": "inactive"}
{"smiles": "O=C1Cc2ccccc2C1", "outcome": "inactive"}
